Screens from PubChem BioAssay.
TGFb SMAD3 inh – qHTS for Inhibitors of TGF-b | HepG2 CAGA-GFP TGF-b/SMAD3 reporter, GFP fluorescence, 18 h; TGF-beta stimulated, 500 pg/mL final | Potency, µM (doses to about 46.1 µM), for inactives: top-dose activity, negative = inhibition, hits mostly inhibitors | actives 1.2% (n = 410,000) | AID 588855, 2011; also: % is scaled to controls: 0 for no effect and ±100 for the full control effect; nearly all actives have a fitted effect of over 65% in size
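GFP signal (ex488/em500-530) from TGF-beta-stimulated HEPG2 CAGA-GFP cells, 500 pg/mL final, 18 h at 37 degrees C in DMEM plus 1% FBS, normalized to unstimulated and DMSO-stimulated controls.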
HepG2 viability – qHTS for Inhibitors of TGF-b: Cytotox Counterscreen; Potency, µM (doses to about 46.1 µM), for inactives: at the highest dose activity change, negative = cytotoxicity, hits mostly cytotoxic; HepG2 CAGA-GFP viability, ATP luminescence, 18 h; actives 0.76% (n = 410,000); AID 588856, 2011
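CellTiter-Glo luminescence gave cytotoxicity after 18 hours at 37 degrees C. The cells were HepG2 CAGA-GFP in 1% FBS DMEM, stimulated with 500 pg/mL TGF-beta after compound addition. %Activity was normalised to no-cell wells (complete cell-killing) and DMSO (no toxicity), and curves were fitted and classified.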
S2 tox – Viability Counterscreen for Primary qHTS for Inhibitors of ATXN expression; S2 cells (HEK-293 line with an ATXN2-luciferase reporter) viability, CellTiter-Fluor protease fluorescence, 24 h; Potency, µM (top dose mostly 56.7 µM), actives largely listed as cytotoxic; actives 0.49% (n = 400,000); also: nearly all actives have a fitted effect of over 40% in size
HT1080NT lethal – qHTS for induction of synthetic lethality in tumor cells producing 2HG: qHTS for the HT-1080-NT fibrosarcoma cell line | HT-1080-NT fibrosarcoma viability, CellTiter-Glo ATP luminescence, 48 h | Potency, µM (doses to about 46.1 µM), without a hit: at the highest dose activity, negative = less viability, hits mostly cytotoxic | actives 1.6% (n = 360,000) | AID 686970, 2013;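 also: NT is the 2HG producing partner of a matched IDH1 knockdown line; 0% = DMSO-treated cells and -100% = media-only wells without cells; nearly all actives have a fitted effect of over 55% in size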
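Luminescent CellTiter-Glo readout after 48 hours of compound exposure at 37 degrees C defined viability of HT-1080-NT cells. Activity was normalized to DMSO wells and cell-free media wells; concentration-response curves were fitted and assigned curve classes.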
ATXN2 expr inh – Primary qHTS for Inhibitors of ATXN expression; HEK-293 ATXN2-luciferase reporter, luminescence, 24 h; Potency, µM (highest dose often 57 µM), without a hit: at the highest dose activity change, negative = inhibition, usual class: inhibitors; actives 0.72% (n = 360,000); AID 1745845, 2022; also: % is scaled to controls: 0 for no effect and ±100 for the full control effect; nearly all actives have a fitted effect of over 55% in size
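qHTS (up to 57 uM final) was run with 24 h compound exposure of reporter cells at 37 °C. Each well was multiplexed: SteadyGlo luminescence measured ATXN2-luciferase expression after a fluorogenic Gly-Phe-AFC viability readout (25 uM final).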
HT1080 IDH1KD tx – qHTS for induction of synthetic lethality in tumor cells producing 2HG: qHTS for the HT-1080-IDH1KD cell line; HT-1080 IDH1 knockdown viability, ATP luminescence, 48 h; Potency, µM (doses to about 46.1 µM), for inactives: at the highest dose activity, negative = toxicity, usual class: cytotoxic; actives 2% (n = 360,000);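 also: 0% = DMSO wells and -100% = cell-free medium wells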
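Assay cells: HT-1080 with IDH1 knockdown, 750 per well, RPMI/5% FBS. Exposure: 48 h at 37 °C following 2 h pre-incubation. Read: CellTiter-Glo luminescence; fitted concentration-response, curve class assigned.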
* hit, by the source's call; i = inactive; ? = inconclusive; nt = no result given; [ ] = dose if it differs, or a comment. A selection: hits, their analogues and other compounds. The true share with any hit is near 3.8%. Calls follow the shape of the dose curve; as a rule, active = well fitted curve in the direction sought with a large enough effect; inconclusive = small, poorly fitted or top-dose-only effect, or another doubt; inactive = no such curve, though single readings can be large; an effect the other way counts as inactive or inconclusive. Potency is read from the fitted curve at half-maximal effect.

SMILES	TGFb SMAD3 inh	HepG2 viability	S2 tox	HT1080NT lethal	ATXN2 expr inh	HT1080 IDH1KD tx
CCN1CCN(c2c(/C=C3\SC(=S)N(Cc4ccco4)C3=O)c(C)c(C#N)c(=O)n2C)CC1	121.6%	-3.8%	i	16.4µM*	-11.2%	?
CC(=O)ON(C(C)=O)c1ccc(/C=C2\C=Cc3ccccc32)cc1	-19.8%	-30.2%	nt	nt	nt	nt
Cc1cccc(-c2nc(CSCC(=O)NCCc3ccc(Cl)cc3)c(C)o2)c1	12.6µM*	-66.0%	nt	nt	nt	nt
CCCCCCOc1ccc(/C(C)=N/NC2=NCCN2)cc1	?	14.1µM*	?	-19.5%	nt	-6.8%
CCC(=O)N1CCc2cc(S(=O)(=O)CCC(=O)Nc3ccc(OC(F)(F)F)cc3)ccc21	11.2µM*	-17.7%	i	nt	-22.5%	nt
COC(=O)c1cccc(OCCCN2CCC(C(O)(c3ccccc3)c3ccccc3)CC2)c1	nt	nt	nt	?	-7.0%	16.4µM*
C=CCOc1ccccc1CNCCc1ccc(S(N)(=O)=O)cc1	18.2%	-7.0%	i	2.8%	-9.1%	-5.6%
Cc1ccc(CSc2nc3ccc(NC(=O)COc4ccccc4F)cc3s2)cc1	-29.7%	-8.1%	i	nt	6.4%	nt
Cc1sc(-n2c(C)cc(/C=C3\SC(=S)NC3=O)c2C)c(C#N)c1C	?	-71.8%	?	12.6µM*	9.7%	11.2µM*
N=c1n(Cc2ccc(Cl)cc2)c2ccccc2n1CC(O)COc1ccccc1 (stereo not given)	?	-166.5%	nt	20.6µM*	?	14.6µM*
Cc1cc(C(=O)CCl)c(C)n1CCc1ccc(Cl)cc1	?	17.8µM*	?	14.6µM*	25.1µM*	8.2µM*
CC(C)(C)n1ncc2c(=O)n(Cc3ccc(F)c(F)c3F)cnc21	3.5%	-28.2%	nt	nt	nt	nt
CCOC(=O)c1cc(-c2ccccc2)sc1NC(=O)CN1C(=O)c2ccccc2C1=O	6.1%	0.5%	i	-0.2%	5.6%	-5.1%
CC(C)(C)OC(=O)N/N=C/c1cccn1-c1ccc([N+](=O)[O-])cc1	-0.7%	4.8%	i	-26.1%	0.0%	6.5%
CC[n+]1c(C=C2C=C(C)OC(C)=C2)sc2ccccc21	-24.6%	-25.6%	?	?	10.6µM*	?
Cc1ccc2c(c1)c1c(n2CC(O)Cn2nc(C)c(Br)c2C)C(=O)CCC1 (stereo not given)	30.8%	-4.8%	i	-1.7%	-20.5%	-4.3%
Cc1cccc(C)c1-c1ccc(CN2C(CC(C)C)C(=O)N(Cc3cn(CCO)nn3)CCS2(=O)=O)cc1 (stereo not given)	?	-83.8%	31.6µM*	-10.9%	28.2µM*	-19.5%
COc1cccc(-c2oc3ccc(C)cc3c(=O)c2O)c1	8.91µM*	-30.3%	i	nt	?	nt
Cc1ccc(S(=O)(=O)C(NC(=O)c2ccccc2)=C(Cl)Cl)cc1	-22.4%	-29.2%	?	?	?	?
COc1ccccc1CNc1cc(-c2ccccc2)nc2nncn12	?	-50.7%	?	nt	?	nt
COc1ccc(-c2csc3ncnc(Sc4nnnn4C)c23)cc1	17.8µM*	-68.9%	?	nt	20µM*	nt
COc1cc(F)c(C(C)C)cc1-c1ccc(C(F)(F)F)cc1CN1C(=O)O[C@H](c2cc(C(F)(F)F)cc(C(F)(F)F)c2)[C@@H]1C	nt	nt	nt	nt	-8.7%	nt
COc1ccccc1-[n+]1c(C)cc(/C=C2\Sc3ccccc3N2C)cc1C	115.2%	-103.0%	?	2.59µM*	nt	0.581µM*
C=CCOC(=O)C1=C(C)NC(SCC(=O)Nc2nccs2)=C(C#N)C1c1cccs1 (stereo not given)	?	-2.9%	?	?	-21.6%	?
CCCCn1c(=O)[nH]c(=O)c2c1nc(Cn1ncc(Cl)c(Cl)c1=O)n2CCC	6.31µM*	11.2µM*	?	8.2µM*	?	11.6µM*
SMILES	TGFb SMAD3 inh	HepG2 viability	S2 tox	HT1080NT lethal	ATXN2 expr inh	HT1080 IDH1KD tx
Cc1ccc2sc(N(CCCN(C)C)C(=O)c3ccc(S(=O)(=O)N(C)C4CCCCC4)cc3)nc2c1C	?	-112.1%	nt	-11.5%	?	?
CCCCN(CC)CCCNC(=S)Nc1ccc2nc(N3CCN(C)CC3)cc(C)c2c1	-0.9%	-18.9%	?	18.4µM*	-30.2%	?
COc1ccccc1CN(Cc1nc2ccccc2c(=O)[nH]1)C(=O)Nc1ccccc1C	-21.3%	-33.3%	i	?	9.2%	11.2µM*
Cc1ccc2cc(CN(CCc3ccccc3)C(=S)NCCCN(C)C)c(=O)[nH]c2c1	?	-88.6%	?	25.9µM*	?	?
CCOc1ccc(-c2nnc(SCC(=O)Nc3ccc4c(c3)c3ccccc3n4CC)n2N)cc1	?	-77.4%	nt	?	31.6µM*	?
COc1cccc(Cn2c(=O)n(Cc3ccco3)c(=O)c3oc4ccccc4c32)c1	-10.2%	-34.4%	nt	nt	nt	nt
Cc1cc(C)n(-c2ccc(C(=O)Nc3cccc(S(=O)(=O)N(C)C)c3)cc2)n1	?	1.2%	i	1.0%	-24.5%	-19.8%
O=C(COc1ccccc1C(=O)Nc1ccccc1)NC1CCCCC1	nt	nt	nt	-20.6%	nt	-18.3%
CCn1cc2nc(SCC(=O)Nc3cc(OC)cc(OC)c3)n(Cc3ccc(Cl)cc3)c(=O)c2n1	0.0%	-3.8%	i	nt	-4.1%	nt
O=C(C#Cc1ccccc1)Nc1ccc(F)cc1	?	28.8%	i	16.4µM*	14.7%	18.4µM*
